Laboratory results as given in PubChem BioAssay AID1159580 (chemical genetic matrix, 2015).
Values joined by “and” are separate entries in the source; they are usually repeats but may differ in a detail not shown here. Equal entries are not always repeated. About 2,000 (36%) of roughly 5,500 compounds were called active. About 18% were inconclusive and are not listed. No stated cut-off is given here; in the data, active means normalized growth mostly below about 0.91 (no sharp cut-off); inconclusive means no clear call, values can overlap the other calls; inactive means mostly above about 0.92. This is one part of the list.

Test: chemical genetic growth profiling, strain panel (AID 1159580);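 further: tested at 20 µM; growth read once vehicle control cultures reached saturation at 30 °C; 1 = growth at the plate median or of vehicle wells; lower values mean less growth of the strain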
Details: growth OD

Measured: normalized growth

CCCOc1ccccc1-c1nc2n[nH]nc2c(=O)[nH]1
inactive: S. cerevisiae deletion strains, locus YJL187C, strain SWE1 (second series), active compounds read low 0.992 | S. cerevisiae deletion strains, locus YJL187C, strain SWE1, active compounds read low 1 | S. cerevisiae deletion strains, locus YJR043C, strain POL32, active compounds read low 0.995 | S. cerevisiae deletion strains, locus YJR075W, strain HOC1, active compounds read low 0.979 | S. cerevisiae deletion strains, locus YKL009W, strain mrt4, active compounds read low 1 | S. cerevisiae deletion strains, locus YKL068W, active compounds read low 0.999 | S. cerevisiae deletion strains, locus YKL085W, strain MDH1 (second series), active compounds read low 1 | S. cerevisiae deletion strains, locus YKL085W, strain MDH1, active compounds read low 1 | S. cerevisiae deletion strains, locus YKL160W, strain elf1, active compounds read low 0.974 | S. cerevisiae deletion strains, locus YKL190W, strain CNB1, active compounds read low 1 | S. cerevisiae deletion strains, locus YKR001C, strain vps1, active compounds read low 1.01 | S. cerevisiae deletion strains, locus YKR026C, strain gcn3, active compounds read low 1 | S. cerevisiae deletion strains, locus YKR091W, strain srl3, active compounds read low 1 | S. cerevisiae deletion strains, locus YLL001W, strain dnm1, active compounds read low 0.995 | S. cerevisiae deletion strains, locus YLL026W, active compounds read low 1.01 | S. cerevisiae deletion strains, locus YLL041C, strain sdh2, active compounds read low 0.994 | S. cerevisiae deletion strains, locus YLR027C, strain aat2, active compounds read low 1.01 | S. cerevisiae deletion strains, locus YLR039C, strain RIC1, active compounds read low 1.05 | S. cerevisiae deletion strains, locus YLR058C, strain SHM2, active compounds read low 0.997 | S. cerevisiae deletion strains, locus YLR102C, strain apc9, active compounds read low 1.01 | S. cerevisiae deletion strains, locus YLR221C, strain rsa3, active compounds read low 0.995 | S. cerevisiae deletion strains, locus YLR258W, strain gsy2, active compounds read low 1.03 | S. cerevisiae deletion strains, locus YLR262C, strain YPT6 (second series), active compounds read low 0.997 | S. cerevisiae deletion strains, locus YLR262C, strain YPT6, active compounds read low 1.02 | S. cerevisiae deletion strains, locus YLR268W, strain sec22, active compounds read low 1.01 | S. cerevisiae deletion strains, locus YLR320W, strain mms22, active compounds read low 1.02 | S. cerevisiae deletion strains, locus YLR330W, strain CHS5, active compounds read low 1.01 | S. cerevisiae deletion strains, locus YLR342W, strain FKS1 (second series), active compounds read low 1.04 | S. cerevisiae deletion strains, locus YLR342W, strain FKS1, active compounds read low 1.01 | S. cerevisiae deletion strains, locus YLR357W, strain rsc2, active compounds read low 1.01 | S. cerevisiae deletion strains, locus YLR370C, strain arc18, active compounds read low 0.996 | S. cerevisiae deletion strains, locus YLR371W, strain rom2, active compounds read low 1.02 | S. cerevisiae deletion strains, locus YLR384C, strain iki3, active compounds read low 1 | S. cerevisiae deletion strains, locus YLR418C, strain cdc73, active compounds read low 1.02 | S. cerevisiae deletion strains, locus YML016C, strain PPZ1, active compounds read low 1 | S. cerevisiae deletion strains, locus YML032C, strain rad52, active compounds read low 1.02 | S. cerevisiae deletion strains, locus YML120C, strain ndi1, active compounds read low 0.997 | S. cerevisiae deletion strains, locus YML124C, strain tub3, active compounds read low 1 | S. cerevisiae deletion strains, locus YMR058W, strain fet3, active compounds read low 1.01 | S. cerevisiae deletion strains, locus YMR078C, strain ctf18, active compounds read low 1.01 | S. cerevisiae deletion strains, locus YMR125W, strain sto1, active compounds read low 1.01 | S. cerevisiae deletion strains, locus YMR129W, active compounds read low 1 | S. cerevisiae deletion strains, locus YMR205C, strain PFK2, active compounds read low 1.03 | S. cerevisiae deletion strains, locus YMR223W, strain ubp8, active compounds read low 1.01 | S. cerevisiae deletion strains, locus YMR231W, strain pep5, active compounds read low 1.01 | S. cerevisiae deletion strains, locus YMR307W, strain GAS1, active compounds read low 1.08 and 0.984 | S. cerevisiae deletion strains, locus YNL067W, strain RPL9B, active compounds read low 1 | S. cerevisiae deletion strains, locus YNL071W, strain lat1, active compounds read low 1 | S. cerevisiae deletion strains, locus YNL153C, strain GIM3, active compounds read low 1.04 | S. cerevisiae deletion strains, locus YNL175C, strain NOP13, active compounds read low 1.02 | S. cerevisiae deletion strains, locus YNL197C, strain WHI3, active compounds read low 1.01 | S. cerevisiae deletion strains, locus YNL209W, strain ssb2, active compounds read low 1 | S. cerevisiae deletion strains, locus YNL224C, strain SQS1, active compounds read low 1 | S. cerevisiae deletion strains, locus YNL233W, strain BNI4, active compounds read low 0.995 | S. cerevisiae deletion strains, locus YNL248C, strain rpa49, active compounds read low 0.957 | S. cerevisiae deletion strains, locus YNL250W, strain rad50, active compounds read low 1 | S. cerevisiae deletion strains, locus YNL271C, strain bni1, active compounds read low 1.01 | S. cerevisiae deletion strains, locus YNL298W, strain CLA4, active compounds read low 1.02 | S. cerevisiae deletion strains, locus YNL307C, strain MCK1, active compounds read low 1.02 | S. cerevisiae deletion strains, locus YNL322C, strain KRE1 (second series), active compounds read low 0.998 | S. cerevisiae deletion strains, locus YNR049C, strain mso1, active compounds read low 1 | S. cerevisiae deletion strains, locus YNR052C, strain pop2, active compounds read low 1.01 | S. cerevisiae deletion strains, locus YOL006C, strain TOP1, active compounds read low 1 | S. cerevisiae deletion strains, locus YOL012C, strain htz1 1.16 | S. cerevisiae deletion strains, locus YOL147C, strain pex11, active compounds read low 1.01 | S. cerevisiae deletion strains, locus YOR001W, strain rrp6, active compounds read low 0.971 | S. cerevisiae deletion strains, locus YOR061W, strain CKA2, active compounds read low 1.01 | S. cerevisiae deletion strains, locus YOR069W, strain VPS5, active compounds read low 1 | S. cerevisiae deletion strains, locus YOR070C, strain gyp1, active compounds read low 0.999 | S. cerevisiae deletion strains, locus YOR080W, strain dia2, active compounds read low 1.01 | S. cerevisiae deletion strains, locus YOR083W, strain WHI5 (second series), active compounds read low 1.02 | S. cerevisiae deletion strains, locus YOR083W, strain WHI5, active compounds read low 0.962 | S. cerevisiae deletion strains, locus YOR106W, strain vam3, active compounds read low 0.981 | S. cerevisiae deletion strains, locus YOR136W, strain idh2, active compounds read low 1.01 | S. cerevisiae deletion strains, locus YOR144C, strain elg1, active compounds read low 1.01 | S. cerevisiae deletion strains, locus YOR184W, strain ser1, active compounds read low 1.01 | S. cerevisiae deletion strains, locus YOR265W, strain rbl2, active compounds read low 1 | S. cerevisiae deletion strains, locus YOR270C, strain vph1, active compounds read low 0.98 | S. cerevisiae deletion strains, locus YOR290C, strain snf2, active compounds read low 0.992 | S. cerevisiae deletion strains, locus YOR316C, strain cot1, active compounds read low 1.01 | S. cerevisiae deletion strains, locus YPL051W, strain arl3, active compounds read low 0.991 | S. cerevisiae deletion strains, locus YPL078C, strain atp4, active compounds read low 0.981 | S. cerevisiae deletion strains, locus YPL106C, strain sse1, active compounds read low 1.02 | S. cerevisiae deletion strains, locus YPL240C, strain hsp82, active compounds read low 1.01 | S. cerevisiae deletion strains, locus YPR119W, strain clb2, active compounds read low 1.01 | S. cerevisiae deletion strains, locus YPR141C, strain kar3, active compounds read low 1 | S. cerevisiae deletion strains, locus YPR163C, strain tif3, active compounds read low 1.02 | S. cerevisiae deletion strains, locus YPR167C, strain met16, active compounds read low 1.02 | S. cerevisiae deletion strains, strain wtn01, active compounds read low 1.02 | S. cerevisiae strains, strain wild type, active compounds read low 1.01
